The values below come from article PMC4552634, “A New Set of Chemical Starting Points with Plasmodium falciparum Transmission-Blocking Potential for Antimalarial Drug Discovery” (PLoS ONE, 2015).

Out of some 13,000 compounds screened, about 3,200 (25%) showed an effect of 50% or more. The list shows a part of the results.

This experiment has as its system P. falciparum stage V gametocytes. Also on record: BacTiter-Glo ATP luminescence viability of purified stage V gametocytes in 384-well plates, per cent inhibition versus DMSO. The note with it: 48 h, 5 µM; inhibitor.
For the molecule `Cc1cc(N(C)C)nc(Nc2ccc(NC(=O)CCc3ccccc3)cc2)n1` [TCMDC-124721], the “% Inhibition” value is 2.562%. For the molecule `CC(C)(C)c1ccc(S(=O)(=O)Nc2ccccc2N2CCOCC2)cc1` [TCMDC-124560], the “% Inhibition” value is given as 22.48%.

As to `CNC(=O)c1ccccc1Nc1nc(Nc2cccnc2)ncc1C` [TCMDC-134211], the “% Inhibition” value was 33.23%. As to `Cn1nccc1C(=O)NCCNCc1cccc(-c2csc(-c3nc4ccccc4[nH]3)c2)c1` [TCMDC-133002], the “% Inhibition” value is reported as -62.03%. Take `CC(=O)Nc1nc(C(=O)Nc2ccc(-c3ccc(-c4nc5ccccc5[nH]4)cc3)cc2)cs1` [TCMDC-137128]: the “% Inhibition” value is given as -5.634%. For `O=C(NCc1cccc2ccccc12)C(c1cc2ccccc2o1)N1CCN(C(c2ccccc2)c2ccccc2)CC1` (stereo not shown) [TCMDC-141007], the “% Inhibition” value is 25.05%. Take `O=C(Nc1cccc(Cl)c1Cl)Nc1ccnc2ccccc12` [TCMDC-139462]: the “% Inhibition” value is 3.661%.

As for `CC(=O)Nc1ccc(CNCCc2ccc(NC(=O)c3cc(Cl)cc(Cl)c3)cc2)cc1` [TCMDC-140678], the “% Inhibition” value was found to be 2.681%.

`CCCNCc1ccc(-c2ccc(CN(CCOC)C(=O)c3cscn3)cc2)nc1` [TCMDC-141525]: the “% Inhibition” value is 101.5%. The figure for `CC(C)N1CCC(N(Cc2ccc(-c3ccc(Cl)cc3)cc2)C(=O)Cn2c(CCc3cccc(F)c3F)cc(=O)c3ccccc32)CC1` [TCMDC-141363] is 102.7%.

Regarding `COc1cc(CNc2ccc(N3CCCC3)cc2)cc(Cl)c1OC` [TCMDC-124518], the “% Inhibition” value was found to be 100.8%. For the molecule `COc1ccc2nccc([C@@H](O)CN3CCC(NC(=O)C(c4cc5ccccc5o4)N4CCN(c5ccccc5)CC4)CC3)c2c1` (stereo partly shown) [TCMDC-140989], the “% Inhibition” value was determined as 28.59%. In the case of `CN1CCC(COc2ccc(CN3CCC(NC(=O)c4cccc(Cl)c4)CC3)cc2)CC1` [TCMDC-132796], the “% Inhibition” value is 95.19%. `COc1cc(NC(=O)N2CCOC(CCN3CCC(c4ccccc4)CC3)(c3ccc(Cl)c(Cl)c3)C2)cc(OC)c1OC` (stereo not drawn) [TCMDC-135349]: the “% Inhibition” value is -27.1%. The figure for `CN(Cc1ccc(NC(=O)NC2CCN(C(=O)/C=C/c3ccc(Cl)c(Cl)c3)CC2)cc1)C1CCOCC1` [TCMDC-140523] is 15.53%; for `Cc1[nH]c(C)c(-c2ccc(OCc3cccc(C(F)(F)F)c3)nc2)c(=O)c1Br` [TCMDC-135656] it is 74.31%. Take `Cc1cccc2nc(-c3cccc(-c4cccc(CNCc5ccc(S(C)(=O)=O)cc5)c4)c3)[nH]c12.O=C(O)C(F)(F)F` [TCMDC-132896]: the “% Inhibition” value is reported as -8.61%. As to `COc1ccc(Nc2nccc(NCCNC(=O)c3cc4ccccc4s3)n2)cc1` [TCMDC-133643], the “% Inhibition” value is recorded as 10.68%. Regarding `COc1ccccc1N(C)CCNc1cc(C)nc(Nc2ccc(C)cc2)n1` [TCMDC-133456], the “% Inhibition” value is given as -44.09%. Take `CCNC(=O)c1ccc(-n2nc(C)cc2-c2ccccc2)cc1` [TCMDC-124440]: the “% Inhibition” value came out at -33.35%. With `CC(=O)c1ccc(-c2ccc(C(=O)NCCCCN3CCC(c4ccc5c(c4O)CCCC5)CC3)cc2)cc1` [TCMDC-138653], the “% Inhibition” value is on record as 60.63%. As for `Cc1cc(N2CCN(CC3CCCCC3)CC2)nc(Nc2ccc(Br)cc2)n1` [TCMDC-137021], the “% Inhibition” value is reported as -43.3%.

As a reminder, the % Inhibition is the drop in the measured response relative to a control, in per cent.
